Compounds with a hit are over-represented: about 10% of the library has one in this group of screens.
MmCpn inh – Inhibitors of TCP-1 ring complex (TRiC) of Methanococcus maripaludis (MmCpn): qHTS; Chaperonin Mm-Cpn (Methanococcus maripaludis); purified Mm-Cpn ATPase, ADP Transcreener TR-FRET; Potency, µM (highest dose often 76.9 µM), most hits filed as inhibitors; 330,000 tested, 0.031% active; also: nearly all actives have a fitted effect of over 80% in size
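ATPase read-out: TR-FRET ADP immunoassay (anti-ADP Eu cryptate vs ADP-d2), ex 320 nm, em 590/665 nm; signal drops as ADP forms. Enzyme 25 nM, ATP 10 uM, 30 min at 37°C after 10 min compound preincubation.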
PLK1 PBD block – qHTS for Inhibitors of PLK1-PDB (polo-like kinase 1 - polo-box domain): Primary Screen; Serine/threonine-protein kinase PLK1 (Homo sapiens), P53350; 360,000 tested, 2.8% active; Plk1 PBD binding of FITC phosphopeptide, fluorescence polarization; Potency, µM, usual class: inhibitors; also: series mostly up to about 57 µM; nearly all actives have a fitted effect of over 65% in size
Target sequence (P53350 whole entry, looked up, the tested form may be a part): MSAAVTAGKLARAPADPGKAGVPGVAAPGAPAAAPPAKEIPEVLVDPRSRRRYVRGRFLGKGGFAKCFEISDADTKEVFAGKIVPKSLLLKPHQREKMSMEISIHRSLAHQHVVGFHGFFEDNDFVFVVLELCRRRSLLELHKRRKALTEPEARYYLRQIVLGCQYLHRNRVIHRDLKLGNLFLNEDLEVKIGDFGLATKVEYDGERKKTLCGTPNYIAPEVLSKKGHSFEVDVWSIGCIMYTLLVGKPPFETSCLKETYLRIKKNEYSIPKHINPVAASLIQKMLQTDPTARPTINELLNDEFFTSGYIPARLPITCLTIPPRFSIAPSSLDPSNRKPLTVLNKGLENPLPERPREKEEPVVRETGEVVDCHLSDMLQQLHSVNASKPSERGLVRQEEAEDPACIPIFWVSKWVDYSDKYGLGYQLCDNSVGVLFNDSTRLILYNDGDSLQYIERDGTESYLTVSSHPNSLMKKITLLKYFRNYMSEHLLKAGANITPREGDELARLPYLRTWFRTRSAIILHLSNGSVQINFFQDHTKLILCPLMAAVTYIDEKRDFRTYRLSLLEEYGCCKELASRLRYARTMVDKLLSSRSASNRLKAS
G9a block – qHTS Assay for Inhibitors of Histone Lysine Methyltransferase G9a. AID 504332, 2011. Histone-lysine N-methyltransferase EHMT2 (Homo sapiens), Q96KQ7. 350,000 tested, 8.8% active. Potency, µM (series often up to 102 µM), actives largely listed as inhibitors. G9a H3K9 monomethylation, AlphaScreen, 2 h; also: nearly all actives have a fitted effect of over 75% in size
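G9a (20 nM) preincubated 15 min RT with compounds, then 500 nM biotinylated H3K9 peptide and 20 uM SAM added; 2 h RT reaction. Monomethyl-H3K9 product detected by AlphaScreen with anti-H3K9me1 antibody, streptavidin donor and anti-rabbit IgG acceptor beads.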
CCT modulator – High-Throughput Screening for Modulators of Cytosolic Chaperonin Activity; AID 651819, 2012; 360,000 tested, 0.3% active; purified chaperonin ATPase assay, HTRF ADP detection, 30 min; activity change, % (concentration not given with the values), hits read low; in the data active = activity change below about -30%
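First, chaperonin was dispensed at 40 nM or 20 nM final depending on batch activity. Next, compounds were pinned at 76 uM and ATP added at 10 uM. After 30 min at 37 °C, ADP detection reagents ran 30 min at ambient temperature.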
Sfp PPTase inh – qHTS Assay for Inhibitors of Bacillus subtilis Sfp phosphopantetheinyl transferase (PPTase); Biochemical Sfp PPTase activity, qHTS; Potency, µM, hits mostly inhibitors; 310,000 tested, 3.5% active;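 also: the enzyme is Sfp with the accession as filed and its product quenches rhodamine fluorescence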
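Reaction rates are the 30-min fluorescence difference (ex 525, em 598 nm) in wells containing 15 nM Sfp, 5 uM rhodamine-CoA and 12.5 uM BHQ-2-YbbR at pH 7.6 with 10 mM MgCl2.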
VDR inhibitor – Inhibitors of the vitamin D receptor (VDR): qHTS; VDR-SRC2-3 peptide fluorescence polarization, 2 h; AID 504847, 2011; Potency, µM, most hits filed as inhibitors; 400,000 tested, 0.93% active; Vitamin D3 receptor (Homo sapiens), P11473
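VDR–SRC2-3 interaction, FP format. Cmpds 23 nl via pintool, brief spin, 2 h ambient incubation.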
Hits are given with their value; 0 = inactive; ? = inconclusive; - = no result shown; [ ] = dose if it differs, or a comment. Unless noted, calls follow the shape of the dose curve; as a rule, active = well fitted curve in the direction sought with a large enough effect; inconclusive = small, poorly fitted or top-dose-only effect, or another doubt; inactive = no such curve, though single readings can be large; an effect the other way counts as inactive or inconclusive.

SMILES	MmCpn inh	PLK1 PBD block	G9a block	CCT modulator	Sfp PPTase inh	VDR inhibitor
O=c1cc[nH]c2c1ccc1c(=O)cc[nH]c12	0	0	44.7µM	0	0	0
N#CC1(NC(=O)COc2ccccc2[N+](=O)[O-])CCCCC1	0	0	18µM	0	-	0
O=C(CN1CCN(c2ccc(F)cc2)CC1)Nc1nccs1	0	24µM	0	0	0	0
CNc1cnn(-c2ccccc2)c(=O)c1Cl	0	11µM	-	0	0	0
CCCCn1c(SCC(=O)N2CCN(c3ccccc3)CC2)nc2ccsc2c1=O	0	0	40µM	0	?	0
O=C(NCCc1ccccc1)C1CCCN1C(=O)Nc1ccc(F)cc1 (stereo not drawn)	0	19µM	0	0	?	0
CCc1ccccc1NC1=NCC(=O)N1Cc1ccccc1	0	0	45µM	0	0	0
COCCn1c(SCC(=O)c2c[nH]c3ccccc23)nnc1-c1ccncc1	0	0	0	0	0	0
O=C(Cn1ncc2ccsc2c1=O)N1CCN(c2ccc(Cl)cc2)CC1	-	-	0	-	-	0
CCCCNc1nc(Oc2ccc(OCC(N)=O)nn2)nc(N2CCOCC2)n1	-	-	0	-	-	0
CCN(CC)C(=O)Cn1c(=O)nc(-c2ccccc2F)c2cc(Cl)ccc21	-	-	0	-	-	0
FC(F)Oc1ccc(/C=N/N2CCCCC2)c(OC(F)F)c1	0	-	56.2µM	-	0	-
Cc1n[nH]c(=O)nc1NCC1CCCO1 (stereo not drawn)	0	27µM	?	0	?	0
Cc1ccc(-c2cc(C(=O)N3CCN(c4ccccc4)CC3)c3ccccc3n2)cc1C	-	-	?	-	-	0
Cc1cc(-c2nnc3n2N=C(c2ccccc2)CS3)n[nH]1	0	0	45µM	0	0	0
CC(=O)c1ccc(NC(=S)N2CCN(c3ccccn3)CC2)cc1	0	0	0	0	0	0
CCc1nnc(NC(=O)CN2C(=O)/C(=C/c3cc(OC)c(OC)c(OC)c3)SC2=S)s1	0	0	0	0	50µM	?
Cc1cc(C(=O)CN2C(=O)c3cccc(N)c3C2=O)c(C)n1Cc1cccs1	0	3.4µM	0	0	0	0
CCN(c1ccccc1)S(=O)(=O)c1nnc(NC(=O)COc2ccccc2F)s1	-	-	?	-	-	0
Cc1csc(NC(=O)c2nc3nccc(C)n3n2)n1	0	3.4µM	50µM	0	0	0
Cc1ccc(C2(c3ccc(C)cc3)CC2C(=O)Nc2ccc([N+](=O)[O-])cc2O)cc1 (stereo not drawn)	0	0	25µM	0	0	0
CCCCn1c(-c2nn(C)c(C)c2Cl)n[nH]c1=S	0	0	11.2µM	0	0	0
CC1CCN(S(=O)(=O)c2ccc3c(c2)c(=O)c(C(=O)NCc2cccs2)cn3C)CC1	0	0	0	0	0	0
Cc1nc(-n2nc(C)c(CCC(C)C)c2C)sc1C(=O)Nc1ccc(Br)cc1	-	-	0	-	-	0
CSc1ccc(CNC(=O)CCn2ccc3cc(S(=O)(=O)N4CCC(C)CC4)ccc32)cc1	-	-	0	-	-	0
SMILES	MmCpn inh	PLK1 PBD block	G9a block	CCT modulator	Sfp PPTase inh	VDR inhibitor
COC(=O)c1cc2oc3ccccc3c2n1CC(=O)Nc1ccc(C)cc1Cl	-	-	0	-	-	0
COc1ccc(C(CNC(=O)c2ccccc2SC)N(C)C)cc1 (stereo not drawn)	?	0	7.9µM	0	0	0
O=c1[nH]c(SCc2ccc(Br)cc2)nc2c1CCCC2	-	-	?	-	-	0
Cc1cc(=O)[nH]c(SCC(=O)O)c1C#N	0	0	0	0	0	0
Cc1csc(=O)n1CCC(=O)OCC(=O)Nc1cc(Cl)ccc1[N+](=O)[O-]	0	0	0[12.7 µM]	0	-	0
Cc1ccc(CNC(=O)CN2N=C(c3ccccc3)CCC2=O)cc1	-	-	0	-	-	0
CCN(CC(=O)Nc1ccc(NC(C)=O)cc1)CC(=O)Nc1cccc(Cl)c1	0	0	0	-71.1	0	0
N#C/C(=C\c1ccc(F)c(Cl)c1)S(=O)(=O)c1ccccn1	0	12µM	0	0	0	0
CC(=O)Nc1ccccc1-c1nc2ccc(C(=O)N3CCN(c4ccccc4)CC3)cc2[nH]c1=O	0	0	45µM	0	0	0
COCCCNCCCOc1ccc(Cl)cc1Br	0	0	?	0	0	0
CC1CC(C)CN(CCOCCSc2ccc(Cl)cc2)C1 (stereo not drawn)	0	0	6.3µM	0	56µM	0
CCNC(=S)N1CCN(c2nc(-c3cccc(OC)c3)cs2)CC1	0	0	79.4µM	0	0	0
COCCCNc1nc(NCc2ccc(C)cc2)c2cnn(C)c2n1	-	-	0[12.7 µM]	-	-	0
COc1ccc(N2CCN(C(=O)Cc3nn(C)c(=O)c4ccccc34)CC2)cc1	0	0	35µM	0	0	0
NS(=O)(=O)c1ccc(NN=C2CCCCC2)c([N+](=O)[O-])c1	0	0	0	0	0	0
O=C(COc1ccc(Br)cc1Cl)NC(=S)Nc1ccccn1	0	0	79µM	0	56µM	0
COc1ccc2c(-c3ccccc3)cc(N3CCOCC3)nc2c1	0	0	2.24µM	0	?	0
Cc1nn(C(C)(C)C)c(OC(=O)c2cccc(F)c2)c1Sc1ccccc1	-	-	0	-	-	0
Cc1ccc(C2=NN(CC(=O)NCCc3ccccc3)C(=O)CC2)cc1	-	-	0	-	-	0
Cc1ccccc1NC(=O)/C(=C/c1ccco1)c1ccccc1	0	0	32µM	0	56µM	0
CC1CCN(C(=O)CSc2nc(C3CC3)nc3ccccc23)CC1	0	0	?	0	0	0
COc1cccc(C(=O)CSc2nnc(CNS(=O)(=O)c3ccc(C)cc3)n2C)c1	0	0	3.16µM	0	0	?
COc1ccc(CCNC(=O)CSc2ccccc2)cc1OC	0	0	0	0	0	0
NC(Cc1ccc(O)c([N+](=O)[O-])c1)C(=O)O (stereo not drawn)	0	0	?	0	?	0
COc1ccc(NC(=O)/C(C#N)=C\c2ccc(-c3cc(C(=O)O)ccc3C)o2)cc1	0	0	25.1µM	0	0	0

Screens from PubChem BioAssay.
